PubChem BioAssay (NCI)
This is part of a sample that, as a whole, favours compounds with a hit. Of some 83,000 tested, about 20% had one in any assay.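 The test compound was applied at a single concentration to cells in 96-well plates for 48 hours, and percent growth was recorded.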 Unmarked numbers belong to inactive results. Active and inactive are the calls of the source. The calls were made as follows: active = growth percent below 10; inactive = the rest.

Key:
Test in all cases: NCI-60 one-dose screen, 48 h (100 = growth as untreated, 0 = no growth, -100 = all killed)
Conditions in all cases: 10 µM
NCI-H23 lung = test system: NCI-H23 lung
NCI-H226 lung = test system: NCI-H226 lung
NCI-H322M lung = test system: NCI-H322M lung
HOP-62 NSCLC = test system: HOP-62 NSCLC
NCI-H460 lung = test system: NCI-H460 lung
NCI-H522 lung = test system: NCI-H522 lung
A549/ATCC NSCLC = test system: A549/ATCC NSCLC
786-0 renal = test system: 786-0 renal
COLO 205 colon = test system: COLO 205 colon
DU-145 prostate = test system: DU-145 prostate
K-562 leukemia = test system: K-562 leukemia
MDA-MB-231 breast = test system: MDA-MB-231 breast
RXF 393 renal = test system: RXF 393 renal
SF-268 CNS = test system: SF-268 CNS
SF-295 CNS = test system: SF-295 CNS
SF-539 CNS = test system: SF-539 CNS
UACC-257 melanoma = test system: UACC-257 melanoma
M14 melanoma = test system: M14 melanoma
HCT-15 colon = test system: HCT-15 colon
MALME-3M melanoma = test system: MALME-3M melanoma

Row | Compound | growth (NCI-H23 lung) | growth (NCI-H226 lung) | growth (NCI-H322M lung) | growth (HOP-62 NSCLC) | growth (NCI-H460 lung) | growth (NCI-H522 lung) | growth (A549/ATCC NSCLC) | growth (786-0 renal) | growth (COLO 205 colon) | growth (DU-145 prostate) | growth (K-562 leukemia) | growth (MDA-MB-231 breast) | growth (RXF 393 renal) [%] | growth (SF-268 CNS) | growth (SF-295 CNS) | growth (SF-539 CNS) | growth (UACC-257 melanoma) | growth (M14 melanoma) | growth (HCT-15 colon) | growth (MALME-3M melanoma)
1 | O=C(Nc1ccncc1)C(=O)c1cn(S(=O)(=O)c2cccc3ccccc23)c2ccccc12 | 62.1% | 76.8% | 86% | 95.1% | 85.7% | 48% | 77.8% | 77.5% | 101% | 95.1% | 18.9% | 74.6% | 89.7 | 107% | 52% | 92.7% | 89% | 82.7% | 65.7% | 
2 | CCN(CCCCCCCCCCN1CC(=O)N(CCCCCCCCCCN(CC)Cc2ccccc2OC)CC1=O)Cc1ccccc1OC | -26.1% (active) | -2.55% (active) | 18.4% | -71.6% (active) | -93.3% (active) | -74% (active) | -48.8% (active) | -72.5% (active) | -91.6% (active) | -52.9% (active) | -58.2% (active) | -66.3% (active) |  | 4.39% (active) | -76.7% (active) | -93.2% (active) | -86.9% (active) | -90.2% (active) | -17% (active) | -83.6% (active)
3 | CCN(CC)CCCOCCCNc1cc(OC)cc2cccnc12 | 83.8% | 85% | 98.7% | 91.7% | 103% | 82.5% | 93.4% | 104% | 31.2% | 116% | 94.3% | 78% |  | 96.7% | 101% | 108% | 83.1% | 106% | 102% | 104%
4 | CCN(CC)CCC(CNc1c(C)cnc2cc(Cl)ccc12)c1ccc(Cl)cc1 (stereo not drawn) | 61.3% | 102% | 53.8% | 66.2% | 67.7% | 31.7% | 64.7% | 58.2% | -45.5% (active) | 79% | 7.15% (active) | 27.3% |  | 67.5% | 51.4% | -52.3% (active) | -58.3% (active) | -67.3% (active) | 35% | -57.9% (active)
5 | N=c1nc(N)ncn1-c1ccccc1 | 93.1% | 89.9% | 108% | 92.9% | 106% | 83.1% | 92.4% | 98% | 101% | 112% | 93.5% | 96.1% |  | 108% | 97.8% | 96.4% | 97.1% | 106% | 99.1% | 110%
6 | CCN(CC)CCCC(C)Nc1nc(-c2ccc(OC)cc2)nc2cc(Cl)ccc12 (stereo not drawn) | 73.2% | 91.7% | 65.4% | 70.5% | 72.5% | 35.6% | 69.6% | 65.5% | 41.6% | 77.9% | 44.3% | 28.9% |  | 60.1% | 89.7% | 62% | 46% | -29% (active) | 49.9% | 79.2%
7 | CCCCCCCCN(CCCCCCCC)CCCCCCCCCN1CCCc2cc(OC)ccc21 | 63.4% | 89.7% | 95.5% | 85% | 102% | 79.4% | 97.2% | 98.3% | 87.8% | 105% | 80.4% | 89.9% |  | 99.9% | 88.5% | 104% | 106% | 93.8% | 89.3% | 104%
8 | O=C(CC(c1ccccc1)N1CCOCC1)c1ccccc1 (stereo not drawn) | 83.3% | 90.8% | 96.9% | 88.2% | 106% | 88.5% | 97.4% | 80.9% | 116% | 80.3% | 27.9% | 98.6% |  | 91.8% | 94.9% | 97.5% | 80.5% | 95.8% | 92.2% | 87.6%
9 | COc1ccc2c(c1)C(=O)c1c-2c(OCCN2CCCCC2)nc2ccc(OC)cc12 | 12.6% | 23.9% | 5.72% (active) | 24.4% | -50.7% (active) | 25.1% | 11.6% | 18% | 28% | 11.3% | 11.2% | 66.5% | 47.3 | 28.1% | 2.81% (active) | 20.9% | 32.3% | 22.9% | 26.2% | 
10 | CCN(CC)CCC(=O)Nc1cccc2c1C(=O)c1c(c(O)c3ccccc3c1O)C2=O | 62% | 29% | 56.7% | 47.9% | 15.5% | 46.4% | 33.7% | 4.91% (active) | 51.3% | 51.2% | 23.3% |  | 58.4 | 56.9% | 25.7% | 38% | 85.6% | 70.8% | 51.9% | 61.6%
11 | COc1cc(/C=N/NC(=O)c2ccccc2Nc2ccnc(C(F)(F)F)c2)ccc1O | 91.8% | 238% | 130% | 110% | 108% | 102% | 66.9% | 106% | 115% | 130% | 90.4% | 112% |  | 105% | 114% | 112% | 126% | 89.7% | 106% | 121%
12 | COc1ccc(NC(=O)Cc2nc3nc4sc(C)c(C)c4c(=O)n3[nH]2)cc1 | 101% | 86.7% | 94.5% | 107% | 110% | 90.3% | 91.2% | 104% | 118% | 110% | 109% | 108% |  | 109% | 91.3% | 103% | 101% | 103% | 99.7% | 89.2%
